Rows were chosen to be rich in hits. Some 6.6% of all compounds tested hit in one or more screens of this group.
SW480 rereplic: inducers of DNA re-replication in SW480 colon cancer cells | SW480 DNA re-replication, Hoechst DNA content imaging, 48 h | hit rate 1.8% among 340,000 | Potency, µM (series often up to 46.1 µM), without a hit: top-dose re-replication activation, actives largely listed as activators; also: % of control where 0% means no effect; nearly all actives have a fitted effect of over 55% in size
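DNA re-replication was detected as more nuclei of elevated Hoechst intensity after 48 hr exposure to compound (23 nL pinned per well of 250 cells).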
MCF10A rerep: DNA re-replication induction in MCF 10a cells. hit rate 2.9% among 350,000. MCF 10A DNA re-replication, Hoechst nuclear intensity, 48 h. Potency, µM (titrated, usually from 46.1 µM), for inactives: at the top dose activity, positive = re-replication, hits mostly activators; also: % of control where 0% means no effect; nearly all actives have a fitted effect of over 50% in size
KB-3-1 cytotox: KB-3-1 parental cell cytotoxicity; KB-3-1 viability, CellTiter-Glo ATP luminescence, 72 h; hit rate 1.4% among 400,000; Potency, µM (titrated, usually from 46.1 µM), usual class: cytotoxic; also: % is scaled to controls: 0 for no effect and ±100 for the full control effect; nearly all actives have a fitted effect of over 60% in size
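Parental KB-3-1 adenocarcinoma cells in phenol-red-free DMEM with 10% FBS were pin-treated with compounds at several concentrations, incubated 72 h at 37 °C, and viability read by CellTiter-Glo luminescence; concentration-effect curves were fitted after normalization.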
RGS4 inh: blocks human RGS4-accelerated GTP hydrolysis | P49798 | Transcreener GDP fluorescence polarization, RGS4-accelerated GTP hydrolysis | Potency, µM (top dose mostly 114 µM), for inactives: top-dose activity change, negative = inhibition, most hits filed as inhibitors | hit rate 0.039% among 390,000 | AID 504845; also: % is scaled to controls: 0 for no effect and ±100 for the full control effect; nearly all actives have a fitted effect of over 75% in size
Target sequence (P49798 whole entry, looked up): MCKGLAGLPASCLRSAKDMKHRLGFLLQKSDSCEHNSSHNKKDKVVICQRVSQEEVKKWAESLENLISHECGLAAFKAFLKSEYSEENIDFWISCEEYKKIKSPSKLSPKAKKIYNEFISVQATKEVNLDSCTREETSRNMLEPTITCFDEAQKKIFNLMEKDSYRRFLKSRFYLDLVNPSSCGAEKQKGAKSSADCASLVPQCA
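MLSMR compounds (23 nl, pin-transferred) preincubated 10 min at room temperature with a 500nM (2x) first reagent, then RGS4 at 900nM (2x) plus Transcreener GDP mix added; fluorescence polarization (620/688 nm) read before and after 90 min at 30 °C.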
TSG101-PTAP inh: blocks PTAP/TSG101 interaction to inhibit HIV-1 budding; Potency, µM (titrated, usually from 115 µM), for inactives: at the highest dose activity change, negative = inhibition, hits mostly inhibitors; 340,000 tested, under 10 active; Fluorescence polarization, FITC-PTAP peptide / Tsg101 binding; Q99816; AID 493005; active = well fitted inhibition curve with a large enough effect in the main read-out, with a control signal flat, not every such curve was filed as active; inconclusive = small, poorly fitted or top-dose-only effect, or effect the other way, or a change in a side signal; inactive = no such curve, though single readings can be large or run the other way; also: % of control where 0% means no effect
Target sequence (Q99816 whole entry, looked up): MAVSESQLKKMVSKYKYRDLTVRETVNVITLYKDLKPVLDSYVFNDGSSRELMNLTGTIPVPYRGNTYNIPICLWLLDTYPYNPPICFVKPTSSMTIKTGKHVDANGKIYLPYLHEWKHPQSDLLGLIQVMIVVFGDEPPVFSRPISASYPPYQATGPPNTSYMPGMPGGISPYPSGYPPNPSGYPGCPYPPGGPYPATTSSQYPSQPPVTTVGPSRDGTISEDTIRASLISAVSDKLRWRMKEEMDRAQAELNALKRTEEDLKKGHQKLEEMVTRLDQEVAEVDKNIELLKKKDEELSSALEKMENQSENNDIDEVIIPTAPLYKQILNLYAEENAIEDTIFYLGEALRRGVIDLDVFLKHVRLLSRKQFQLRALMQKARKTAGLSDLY
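Compounds were pin-transferred onto Tsg101 binding domain (10 uM final) in HEPES pH 7.5 buffer, then FITC-PTAP peptide was added at 50 nM final. After 20 min at RT, polarization reported peptide displacement across a qHTS concentration series.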
KB-V1 cytotox: KB-V1 MDR subline cytotoxicity | KB-V1 MDR cells viability, CellTiter-Glo, 72 h | hit rate 3.4% among 400,000 | Potency, µM (series often up to 46.1 µM), actives largely listed as cytotoxic | AID 1347076; also: % is scaled to controls: 0 for no effect and ±100 for the full control effect; nearly all actives have a fitted effect of over 60% in size
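Luminescent ATP read-out (CellTiter-Glo, 10 min) measures survival of drug-selected KB-V1 MDR cells after 72 h, 37 degrees C compound exposure. Medium: phenol-red-free DMEM, 10% FBS. Values from fitted concentration-response curves.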
An asterisk follows results filed as active; i = inactive; u = inconclusive; x = no result given; [ ] = dose if it differs, or a comment. Unless noted, calls follow the shape of the dose curve; as a rule, active = well fitted curve in the direction sought with a large enough effect; inconclusive = small, poorly fitted or top-dose-only effect, or another doubt; inactive = no such curve, though single readings can be large; an effect the other way counts as inactive or inconclusive. Potency is read from the fitted curve at half-maximal effect.

SMILES	SW480 rereplic	MCF10A rerep	KB-3-1 cytotox	RGS4 inh	TSG101-PTAP inh	KB-V1 cytotox
O=C(/C=C/c1ccc2c(c1)OCO2)Nc1cccc([S+](=O)([O-])Nc2ccccc2F)c1	x	x	i	x	x	i
CCC(C)NS(=O)(=O)c1ccc(S(=O)(=O)N2CCCC3(CCCCC3)C2)cc1 (stereo not given)	7.6%	u	5.8µM*	-1.4%	-12.1%	3.66µM*
O=C(CSc1nc2ccccc2n1Cc1cccc(Cl)c1)N1CCN(c2ccc(F)cc2)CC1	x	x	i	-3.8%	x	i
Cc1cccc(NC(=O)CSc2ncnc3sc(C)c(C)c23)n1	0.8%	-19.7%	x	-34.4%	3.1%	x
CC(C)CN(C)c1ccc(/C=C2\C=Cc3ccccc32)cc1	x	x	i	x	x	i
CCCCCn1c(C(C)NC(=O)c2ccccc2)nc2ccccc21 (stereo not given)	x	x	i	28.3%	x	i
CCOC(=O)CC(=O)CSc1nc2c(cc1C#N)CCC2	u	4.61µM*	i	-24.5%[11.4 µM]	-2.6%	i
CC1CCN(c2nc3c(c(=O)[nH]c(=O)n3C)n2CC(C)CSc2nnnn2-c2ccccc2)CC1 (stereo not given)	-0.7%	1.1%	i	-26.1%	-1.2%	3.66µM*
CCN(CC)c1ccc2cc(S(=O)(=O)c3ccc(Cl)cc3)c(=O)oc2c1	18.4µM*	u	i	-13.6%	u	i
CC1(C)S[C@@H]2[C@H](NC(=O)COc3ccccc3)C(=O)N2[C@@H]1C(=O)OCc1cccc2cccnc12	x	x	i	x	x	i
Cc1cccc(C(=O)Nc2ccn(C)n2)c1	18.4µM*	-12.0%	i	11.0%	-2.4%	i
CCOc1ccc(NC(=O)c2cc3cc(C)ccc3n2C)cc1	x	x	i	-3.6%	x	i
CCc1c(C#N)c(SCCC(=O)Nc2ccc(OC)cc2)nc2c1C(=O)CC(C)(C)C2	5.3%	13.6%	i	12.9%	-1.2%	u
CC(=O)N1CCc2cc(Br)cc(S(=O)(=O)N3CCC(C(=O)Nc4ccc(C(C)C)cc4)CC3)c21	x	x	u	-26.7%	x	i
CCCN(CCC)S(=O)(=O)c1ccc2c(c1)N(CC(=O)NC(C)c1ccccc1)C(=O)CS2 (stereo not given)	x	x	i	0.8%	x	i
NC(=O)c1nsc(C(=O)N(c2ccccc2F)C(C(=O)NCc2ccc(F)cc2)c2ccc(O)cc2)c1N (stereo not given)	u	23.1µM*	u	20.6%	-3.9%	i
CCn1c(=O)c(=O)[nH]c2cc(C(=O)NC3CC3)ccc21	-136.4%	-29.4%	i	21.3%	0.1%	i
CCCCCCCCCCCCCC(=O)O[C@H](CC(=O)O)C[N+](C)(C)C	x	x	x	-161.0%[56.9 µM]	x	x
CC(=O)c1c(C(C)=O)c(C)n(Cc2ccc3c(c2)OCO3)c1C	1.2%	3.2%	13µM*	-1.8%	-0.1%	2.59µM*
CCC(=NCCc1c(C)[nH]c2ccc(OC(F)(F)F)cc12)C1=C(O)CC(c2ccccc2)CC1=O (stereo not given)	11.6µM*	u	4.11µM*	-35.8%	0.3%	2.91µM*
CCCCOC(=O)c1ccc(NC(=O)/C(C#N)=C/c2ccc(-c3ccccc3)o2)cc1	x	x	i	-8.9%	x	i
CN(C)c1nc2c(c(=O)[nH]c(=O)n2C)n1Cc1ccccc1Br	-3.8%	3.7%	u	11.6%	0.8%	20.6µM*
Cc1nnc(SC(C)C(=O)Nc2ccc(S(=O)(=O)N3CCCCCC3)cc2)s1 (stereo not given)	-2.5%	13.7%	i	7.7%	1.1%	16.4µM*
CC1CC(C)(C)Nc2ccc(N=O)cc21 (stereo not given)	2.31µM*	23.1µM*	i	-22.5%	0.3%	i
COCCn1c(SCc2nnc(-c3ccccc3)o2)nc2sc3c(c2c1=O)CCC3	1.1%	25.0%	i	-0.7%	-0.4%	6.51µM*
SMILES	SW480 rereplic	MCF10A rerep	KB-3-1 cytotox	RGS4 inh	TSG101-PTAP inh	KB-V1 cytotox
COc1cc(SC)ccc1C(=O)NCCOc1c(C)cc(C)cc1C	2.2%	-2.4%	u	-7.7%	x	20.6µM*
Cc1ccc(N2CC(NC(=O)C3CC3)CC2=O)cc1C (stereo not given)	x	x	x	-6.7%	x	x
Cc1noc(NS(=O)(=O)c2ccc(NC(=O)CSc3nc4c(cc3C#N)CCCCC4)cc2)c1C	18.3%	20.6µM*	i	-7.7%	-11.2%	i
O=C(/C=C/c1cccnc1)c1ccc(O)cc1	20.6µM*	u	u	4.9%	-0.6%	u
COCCn1c(SCc2nc3scc(-c4ccc(Cl)cc4)c3c(=O)[nH]2)nnc1-c1cccc(C)c1	u	u	20.6µM*	-20.3%	-0.2%	5.17µM*
COc1ccc2c(c1)[C@@H]1[C@H](CO2)[C@H](c2ccccc2)[C@]2(C)C(=O)Nc3ccc(C)cc3C(=O)N12	11.0%	1.3%	u	-22.5%	-2.1%	u
CC1Cc2ccccc2C[N+]1(C)CC(=O)c1cccc([N+](=O)[O-])c1 (stereo not given)	x	x	i	x	x	i
Cc1noc(Cn2c(=O)c3cc4c(cc3n(CC(=O)Nc3ccccc3F)c2=O)OCO4)n1	x	x	i	-0.8%	x	i
CC(C)c1nn2c(=O)cc(COC(=O)c3cccc(NC(=O)CCc4ccccc4)c3)nc2s1	x	x	x	-12.8%	x	x
COc1ccc(C(=O)N2N=C(c3cccs3)CC2c2ccccc2O)cc1 (stereo not given)	16.4µM*	23.8%	i	3.9%	-0.4%	i
Cc1ccc(S(=O)(=O)NC(Cc2ccccc2)C(=O)NN)cc1 (stereo not given)	u	1.5%	i	-39.4%	-0.2%	i
O=C(OCc1ccccc1)N1C=CC2CC1c1c(Cl)cccc12 (stereo not given)	12.9%	23.1µM*	i	7.3%	-6.2%	i
COc1ccc(-c2sc(N)nc2-c2ccccc2)cc1	x	x	i	6.5%	x	i
Cc1c(C(=O)OC/C(O)=C(\C#N)c2nc3ccccc3[nH]2)oc2ccccc12	u	14.6µM*	i	-12.4%	0.3%	i
Cn1ccsc1=NC(=O)c1ccc(S(C)(=O)=O)c([N+](=O)[O-])c1	16.4µM*	14.6µM*	x	-5.4%	-0.8%	x
COC(=O)c1ccc2oc(=O)c(S(=O)(=O)c3ccc(C)cc3)cc2c1	x	x	i	6.1%	x	i
Cc1[nH]c2ccccc2c1/C=N/NC(=O)C1CC1(c1ccccc1)c1ccccc1 (stereo not given)	u	23.1µM*	u	0.6%	1.1%	u
O=C(c1cccn2c(=O)c3ccc(Cl)cc3nc12)N1CCN(Cc2ccc3c(c2)OCO3)CC1	16.4µM*	16.4µM*	i	-19.6%	-2.9%	i

From PubChem BioAssay
